Test results as given in PubChem BioAssay AID1745850 (National Center for Advancing Translational Sciences (NCATS), 2022).
Among all 2,100 compounds or so, about 260 (12%) were called active. Roughly 58% stayed inconclusive and do not appear here. Some of the results follow. Values without a mark were called inactive. Calls follow the shape of the dose curve; as a rule, active = well fitted cell-killing curve with a large enough effect; inconclusive = small, poorly fitted or top-dose-only effect, or effect the other way; inactive = flat fitted curve, though single readings scatter.

Experiment: Viability Counterscreen for Confirmatory qHTS for Inhibitors of ATXN expression; also: nearly all actives have a fitted effect of over 50% in size
Settings: HEK-293 ATXN2-luc cells viability, CellTiter-Fluor, 24 h; activity change, negative = cytotoxicity: at the top concentration
Excerpt: PI: Daniel Scoles Ph.D. University of Utah School of Medicine, Salt Lake City, Utah MLPCN Grant: NS073009 Spinocerebellar ataxia type 2 (SCA2) is a multisystem neurodegenerative disease caused by a dominantly acting mutation leading to expansion of a polyQ domain in the ataxin-2 protein (ATXN2). SCA2 patients develop progressive ataxia and later lose function in other neuronal systems. Prominent parkinsonian signs develop in some patients. Like many neurodegenerative disorders, no symptomatic or disease-modifying treatments are known. The primary objective of the proposed research is to identify compounds inhibiting ATXN2 expression and to test them for efficacy in SCA2 mouse models. We have developed a cell-based assay paired with an in vivo mouse model using identical luciferase expression constructs. This approach takes advantage of an ATXN2-luciferase transgene, with the luciferase gene flanked by the upstream and downstream portions of the ATXN2 gene. Here we describe a 5-7 dose quantitative high thoroughput screen (qHTS) for compounds lowering ATXN2 expression. We screened the NIH Molecular Libraries Small Molecule Repository (MLSMR) and NCGC's mechanistically annotated (MIPE) and drug repurposing (NPC) collections of compounds for lowering expression of an ATXN2-luciferase reporter in HEK-293 cells. The assay is a multiplexed cell viability assay to ensure target reduction in the absence of cytotoxicity. Secondary qHTS assays included a CMV-luciferase reporter expressed in HEK-293 cells as well as a biochemical assay using recombinant luciferase to detect inhibitors of the reporter enzyme. Compounds that inhibit ATXN2 expression but is not cytotoxic were selected for confirmatory and secondary screens.
PROTOCOL TABLE (as described by Inglese J, Shamu CE and Guy RK. 2007) SEQUENCE No. (e.g., 1, 2, 3, etc.); […] (e.g., Cells, Incubation, Reagent, etc.); VALUE; DESCRIPTION. 1; Cells; 4 uL; white, solid bottom, 1536-well Greiner assay plate. 2; Incubation; 2 hr; 37 degree C in 5% humidified CO2. 3; Compounds; 23 nL; Kalypsis pintool (Wako USA) equipped with a 1536-well pin head. 4; Incubation; 24 hr; 37 degree C in 5% humidified CO2. 5; Reagent; 1 uL; Gly-Phe-7-Amino-4-trifluoromethylcoumarin. 6; Incubation; 30 min; 37 degree C in 5% humidified CO2. 7; Detection; Fluorescence; ViewLux plate reader (PerkinElmer). 8; Reagent; 3 uL; SteadyGlo luciferase solution (Promega). 9; Incubation; 5 min; room temperature. 10; Detection; Luminescence; ViewLux plate reader (PerkinElmer). NOTES (numbers refer to Sequence numbers above) 1. S2 cells expressing ATXN2-luciferase reporter were suspended in phenol-red free DMEM and dispensed in assay plates using a Multidrop Combi dispenser (Thermo Fisher Scientific). Wells containing medium only were plated on each plate, and values were used to normalize (100% inhibition) in the luciferase and CellTiter-Fluor assays. 2. Assay plates were incubated. Evaporation was prevented by covering assay plates with metal lids containing holes to allow gas diffusion. 3. Compounds were added in a dose response manner with the final concentrations of 57, 11.4, 2.28, 0.46, 0.091, 0.018, 0.0037 uM. Vehicle-only plates, with DMSO being pin-transferred to columns 5-48, were inserted uniformly at the beginning and the end of each library to monitor and record any shifts in assay performance. 5. 125 uM Gly-Phe-7-Amino-4-trifluoromethylcoumarin (MP Biomedicals) working concentration was used at a final concentration of 25 uM. 7. To assess cell viability; the assay plates were read using the ViewLux high-throughput CCD imager (PerkinElmer), wherein single end-point fluorescence measurement was acquired (excitation 405/10; emission 540/25 nm). 8. Detection reagent SteadyGlo Luciferase (Promega) was added to the assay plate. 10. Luminescence is then measured on the ViewLux imager equipped with a clear emission filter using a 2 sec exposure. […]
Potency is read from the fitted curve at half-maximal effect.

Row | SMILES | Potency | activity change, negative = cytotoxicity
1 | CCN(CC)S(=O)(=O)c1cccc(C(=O)N/N=C(\C)c2ccc(O)cc2O)c1 | – | -17.5% [at 57.5 µM]
2 | COc1ccc(N(CC(=O)N2CCN(c3ccc(Cl)cc3)CC2)S(=O)(=O)c2c(C)n[nH]c2C)cc1 | – | -23.7%
3 | CN1C/C(=C/c2cccnc2)C(=O)/C(=C/c2cccnc2)C1 | – | -7.06%
4 | Cc1[nH]c(=O)c(C(=O)/C=C/c2ccccc2)c2c1CCCC2 | 20 µM (active) | –
5 | O=C(N/N=C\c1cc(Br)ccc1O)c1ccc(S(=O)(=O)N2CCCCC2)cc1 | – | 7.84%
6 | Cc1cc(C)c2nc(NNC(=O)c3cc(-c4cccs4)nc4ccccc34)sc2c1 | – | -22.8%
7 | O=C(CN1C(=O)c2ccccc2S1(=O)=O)N1CCc2ccccc21 | – | -6.71%
8 | CCN(CCCn1c(=S)[nH]c2ccc(N3CCOCC3)cc2c1=O)c1ccccc1 | – | -2.36%
9 | O=C(Nc1ccccc1C(=O)Nc1nnc(C(F)(F)F)s1)c1ccccc1 | 3.98 µM (active) | –
10 | FC(F)(F)c1nc(-c2cccs2)ncc1-c1nnnn1-c1ccc(Cl)cc1 | 35.5 µM (active) | –
11 | CCC(C)(C)c1ccc(Oc2ccc(N)cc2)cc1 | – | -9.83% [at 57.5 µM]
12 | CCOc1cc(/C=C(/C#N)c2nc3ccccc3[nH]2)ccc1Oc1ccc([N+](=O)[O-])cn1 | – | -26% [at 57.5 µM]
13 | O=C(CCc1ccccc1)NNC(=O)c1cc(Cl)ccc1O | – | -11.5%
14 | CCOC(=O)c1ccc(/C=C2/C=C(c3ccccc3)N(c3ccc(Cl)c(C(=O)O)c3)C2=O)cc1 | – | -28.3% [at 57.5 µM]
15 | CCn1c2ccccc2c2cc(/C=C(/C#N)C(N)=S)ccc21 | – | -21.4%
16 | COc1cc([N+](=O)[O-])cc(/C=N/NC(=O)c2ccc(NC(=O)c3ccc(C)cc3)cc2)c1O | 1.78 µM (active) | –
17 | Cc1ccc(C(=O)N/N=C/c2nc3ccccc3n2C)cc1 | – | -26.8% [at 57.5 µM]
18 | Cn1c(SCC(=O)Nc2cc(Cl)cc(Cl)c2)nnc1-c1ccc2nonc2c1 | – | -28.1%
19 | COc1ccc2c(c1)[nH]c1c(=O)n(/N=C/C3C(C)C=C(C)CC3C)c(=O)[nH]c12 (centres undefined) | 20 µM (active) | –
20 | COc1cc(Nc2ncc3c(n2)CCN(C(=O)Nc2ccc(C(C)C)cc2)C3)cc(OC)c1OC | – | -27.8%
21 | CC(Sc1ccc(Cl)cc1)C(=O)NNC(=O)c1ccccc1O (centres undefined) | – | -10%
22 | Cc1ccc(NC(=O)COc2ccc(/C=C3/SC(=Nc4ccccc4)N(Cc4cccnc4)C3=O)cc2)cc1 | 20 µM (active) | –
23 | C[C@@H]1ON(C)[C@H]2C[C@H]3c4[nH]c5ccc(-c6ccc7c(c6)OCO7)cc5c4CCN3C(=O)[C@@H]12 | – | -27.8% [at 57.5 µM]
24 | COc1ccc(NC2=NCC(Cc3ccc(Br)cc3)S2)cc1 (centres undefined) | – | -15.6%
25 | Cc1cc(Nc2cccc([N+](=O)[O-])c2)n2c(nc3ccccc32)c1C#N | 5.01 µM (active) | –

Row | SMILES | Potency | activity change, negative = cytotoxicity
26 | C/C(=N\Nc1cc(N2CCOCC2)nc(C)n1)c1cccc([N+](=O)[O-])c1 | – | -4.32%
27 | Cc1ccc(C(=O)CN2C(=O)c3ccccc3S2(=O)=O)cc1 | – | 5.17%
28 | COc1ccc(Cl)cc1NC(=O)Nc1cccc([N+](=O)[O-])c1C | – | -5.63%
29 | COc1ccc([C@@]2(C(C)C)ON(c3ccccc3C(F)(F)F)C2=O)cc1 | – | -9.94%
30 | O=[N+]([O-])c1cc(Cl)c(O)c2ncccc12 | 11.2 µM (active) | –
31 | Cc1cc(C)cc(OCC(=O)NNC(=S)NC(=O)C2CC2)c1 | – | 1.25%
32 | OC1(c2ccc(Br)cc2)CCNCC1 | – | -4.89%
33 | CCOC(=O)C1CCN(C(=O)c2c(C)oc3c2C(=O)c2ccccc2C3=O)CC1 | 25.1 µM (active) | –
34 | OC(c1ccccc1)(c1nc(-c2cc3ccccc3o2)cs1)C(F)(F)F (centres undefined) | – | -13% [at 57.5 µM]
35 | Cc1ccc(S(=O)(=O)c2cc3cc(Br)ccc3oc2=O)cc1 | – | -3.3% [at 57.5 µM]
36 | CCSc1nc2ccccc2n1C(=O)/C=C\c1ccc(OC)c(OC)c1 | 7.94 µM (active) | –
37 | N#Cc1cc2cc3c(cc2nc1SCC(=O)N1CCOCC1)OCCO3 | – | -8.91%
38 | CCc1ccc(C(=O)NNC(=O)C2CCN(c3ncnc4sc(C)c(C)c34)CC2)cc1 | – | -21.9%
39 | Cc1c(C(=O)N/N=C/c2c(O)ccc3ccccc23)nnn1-c1nonc1N | – | -20.6%
40 | C(=N\Nc1nc2ccccc2[nH]1)/c1cccc2nccnc12 | – | -11.6%
41 | NC(N)=N/N=C/c1ccc(Cl)c(Cl)c1 | 28.2 µM (active) | –
42 | CCc1ccc(-c2nc(CS(=O)CC(=O)NCc3ccco3)c(C)o2)cc1 (centres undefined) | – | -6.43%
43 | O=C1/C(=C/c2ccncc2)CCC/C1=C\c1ccncc1 | 10 µM (active) | –
44 | Cc1ccc(S(=O)(=O)NCC(=O)N/N=C/c2ccccc2O)cc1 | – | -10.1%
45 | Cc1cc(Br)ccc1NC(=O)c1cnc(N2CCN(c3ccccn3)CC2)c2ccccc12 | – | -16.2%
46 | Cc1ccc(CN(C)C(=O)CN2C(=O)NC(c3ccccc3)(c3ccccc3)C2=O)c(C)c1 | – | -19.4%
47 | CSc1sc(-c2nnc(SCC(=O)Nc3ccc(Cl)cc3)n2C)c2c1C=CCC2 | – | -6.66%
48 | O=C(NCC1CCCO1)c1cccc(Oc2ccc([N+](=O)[O-])cc2Cl)c1 (centres undefined) | – | -10.9%
49 | CC(=O)NC(c1ccc(C)cc1)c1cc(Cl)c2cccnc2c1O (centres undefined) | 11.2 µM (active) | –
